# Laboratory results as given in paper PMC4336329 (PLoS ONE, 2015).
# The campaign covered roughly 310,000 compounds. About 14,000 (4.5%) showed an effect of 50% or more. Effects have a minus sign here. This excerpt belongs to a sample that is enriched for strong results.
# Target: human ether-à-go-go-related gene (hERG) potassium channel (human, UniProt Q12809)
# Assay: primary screen, population patch clamp on CHO cells stably expressing hERG; higher = less effect of the substance
# 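Further: peak tail current of the secondary pulse compared with the same well before compound.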
# human ether-à-go-go-related gene (hERG) potassium channel, sequence (Q12809 whole entry, looked up): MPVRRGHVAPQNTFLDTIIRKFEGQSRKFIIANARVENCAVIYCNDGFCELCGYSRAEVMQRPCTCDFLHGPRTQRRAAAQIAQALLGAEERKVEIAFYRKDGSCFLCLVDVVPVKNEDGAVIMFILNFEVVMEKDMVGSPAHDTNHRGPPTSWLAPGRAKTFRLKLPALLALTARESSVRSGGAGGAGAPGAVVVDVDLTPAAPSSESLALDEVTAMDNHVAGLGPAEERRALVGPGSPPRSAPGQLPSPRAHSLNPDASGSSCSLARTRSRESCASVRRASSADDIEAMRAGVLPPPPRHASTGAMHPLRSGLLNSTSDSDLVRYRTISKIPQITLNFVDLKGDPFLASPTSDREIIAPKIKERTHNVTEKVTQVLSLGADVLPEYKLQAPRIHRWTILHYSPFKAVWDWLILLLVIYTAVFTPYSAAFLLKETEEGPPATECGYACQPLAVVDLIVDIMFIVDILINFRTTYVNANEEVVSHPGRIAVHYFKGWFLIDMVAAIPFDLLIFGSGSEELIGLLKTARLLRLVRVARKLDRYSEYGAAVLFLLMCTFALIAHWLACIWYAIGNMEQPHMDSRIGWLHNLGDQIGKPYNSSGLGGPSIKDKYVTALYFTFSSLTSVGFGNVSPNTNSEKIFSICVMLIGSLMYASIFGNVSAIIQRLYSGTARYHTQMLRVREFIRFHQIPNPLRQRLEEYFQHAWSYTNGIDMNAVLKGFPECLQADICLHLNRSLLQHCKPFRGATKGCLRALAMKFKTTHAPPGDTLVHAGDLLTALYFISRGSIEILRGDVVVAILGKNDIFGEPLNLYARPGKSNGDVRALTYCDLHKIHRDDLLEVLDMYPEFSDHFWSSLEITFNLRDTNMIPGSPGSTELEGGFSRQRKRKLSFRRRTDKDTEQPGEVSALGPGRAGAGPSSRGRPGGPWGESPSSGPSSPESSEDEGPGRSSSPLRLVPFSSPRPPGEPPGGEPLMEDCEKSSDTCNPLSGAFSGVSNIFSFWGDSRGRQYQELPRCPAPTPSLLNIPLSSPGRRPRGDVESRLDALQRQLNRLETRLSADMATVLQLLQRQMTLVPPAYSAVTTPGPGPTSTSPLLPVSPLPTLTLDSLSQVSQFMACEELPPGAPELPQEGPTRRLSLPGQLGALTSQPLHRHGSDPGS
row,SMILES,"hERG current change (%, negative = inhibition) at 10uM [%]"
1,Cn1cccc1-c1nc2ccc([N+](=O)[O-])cc2[nH]1,4.4
2,Cc1ccc(NC(=O)CSc2nc3ccccc3c(=O)n2CCCC(=O)NCC2CCCO2)cc1 (stereo not shown),-0.641
3,COc1ccccc1NC(=O)C1=C(C)Nc2nnnn2C1c1ccncc1 (stereo not shown),-12.4
4,CC(C)(C)c1ccc(NC(=O)COc2ccc(-n3ccnc3)cc2)cc1,-56.5
5,O=C(C[n+]1cccc(NC(=O)c2ccccc2)c1)c1cccc([N+](=O)[O-])c1.[Br-],-76.3
6,Cc1ccc(OCCN2CCCC2)cc1.O=C(O)C(=O)O,-3.76
7,CCN(CC)CCOC(=O)c1ccc(N)cc1.Cl,2.06
8,CCNC(=S)N/N=C/c1c(Cl)cccc1Cl,18.1
9,O=C(COc1ccc2ccccc2c1)N1CCN(C(=O)c2ccc([N+](=O)[O-])cc2)CC1,-76.5
10,Cc1cccn2c(=O)c3cc(C(=O)NCCN4CCOCC4)c(=N)n(CCCN4CCOCC4)c3nc12,15.2
11,COC(=O)CSc1ncnc2c1sc1nc3c(cc12)COC(C)(C)C3,23.5
12,O=C(NC(=S)N1CCN(Cc2ccccc2)CC1)c1ccccc1,6.47
13,Cc1ccccc1C(=O)NCCCc1ccccc1,12.5
14,COC(CNC(=O)c1cn(C)c2ccc(S(=O)(=O)N(C)C3CCCCC3)cc2c1=O)OC,-21.5
15,O=C(CNS(=O)(=O)c1ccc(F)cc1)N1CCN(c2ccccc2)CC1,-11.7
16,CCN(Cc1ccncc1)Cc1ccc(OC)c(OC)c1.O=C(O)C(=O)O,-6.49
17,Cc1ccc(C(=O)n2cnnc2N)cc1C,-0.0756
18,Cc1cc(Nc2c(C)n(C)n(-c3ccccc3)c2=O)c2ccccc2n1,-20.3
19,COC(=O)C1CCN(C(=O)COC(=O)Cc2c[nH]c3ccccc23)CC1,3.1
20,Clc1ccc(Oc2ncnc3oc(-c4ccccc4)cc23)cc1,4.39
21,CCN(C(=O)C(C)N1C(=O)/C(=C/c2cccs2)SC1=S)C1CCS(=O)(=O)C1 (stereo not shown),-27.3
22,Cc1occc1-c1nnc(SCCNCCO)o1.O=C(O)C(=O)O,63.6

row,SMILES,"hERG current change (%, negative = inhibition) at 10uM [%]"
1,COc1ccc(CCC(=O)NCCOc2ccc(Cl)cc2)cc1,-7.98
2,CC1CCN(c2oc(-c3ccco3)nc2S(=O)(=O)c2ccccc2)CC1,-6.14
3,O=C(NC(CC(=O)N1CCN(c2ccc([N+](=O)[O-])cc2)CC1)c1ccccc1)c1ccccc1Cl (stereo not shown),-85.3
4,O=C(C[n+]1cccc2ccccc21)c1ccc([N+](=O)[O-])cc1.[Br-],-72.4
5,CCOc1ccc(Nc2cc(=O)oc3ccccc23)cc1,7.78
6,CCCCn1c(=N)n(CC(O)COc2ccc(C)cc2)c2ccccc21.Cl (stereo not shown),-81.8
7,CC1Cc2ccccc2N1C(=S)Nc1cccc(S(=O)(=O)N(C)C)c1 (stereo not shown),2.06
8,Cc1oc(-c2ccccc2F)nc1CN1CCC(C(=O)NC2CCCc3ccccc32)CC1 (stereo not shown),-63.9
9,COc1cccc(OCC(O)CN2CCN(c3ccccc3)CC2)c1.Cl (stereo not shown),-43.4
10,N#CCC(=O)Nc1ccc(C(=O)OCC(=O)C23CC4CC(CC(C4)C2)C3)cc1,12.7
11,Cc1cccnc1NC(=O)c1ccc(Cl)c(S(=O)(=O)N2CCCCCC2)c1,-65.5
12,O=C(CCn1cccc1)Nc1cccc(F)c1,0.101
13,CCOC(=O)c1c(-c2ccccc2)oc2ccc(O)c(CN3CCOCC3)c12,-37
14,COc1cc(CN2CCN(Cc3cn(C)c4ccccc34)CC2CCO)cc(OC)c1 (stereo not shown),-43.7
15,CCCCCCCC[n+]1cccc(C(=O)N(CC)CC)c1.[Br-],13
16,CCN(CC)CC#CCC(C)(c1ccccc1)c1ccccc1.Cl,-54.8
17,Cc1ccc(C(=O)NCCN2C3=NC[C@@H](Cc4ccccc4)N3C[C@H]2Cc2ccc(O)cc2)cc1Br,-71.1
18,CC(C)N1CCC(=NNC(=O)c2cccs2)CC1,25.6
19,COC(=O)c1cc(Br)c(=O)n(-c2ccc(OC)cc2)c1,-0.31
20,Cc1cc(N2CCCC2)n2nc(C)nc2n1,-11.8
21,CCC(C)NC(=O)CSc1nnc(-c2ccncc2)n1-c1ccc(OC)cc1 (stereo not shown),-0.947
22,CC(=O)Nc1ccc2nc(-c3cccn3C)[nH]c2c1,12.8

row,SMILES,"hERG current change (%, negative = inhibition) at 10uM [%]"
1,COc1ccc2cc(C(c3nnnn3Cc3ccc(F)cc3)N3CCCCCC3)c(=O)[nH]c2c1 (stereo not shown),-23.3
2,COc1cccc(C2c3[nH]c4ccccc4c3CCN2Cc2cccc(C)n2)c1 (stereo not shown),-26.6
3,COc1ccccc1CC(=O)Nc1ccc(C(=O)N2CCCCC2)cc1,2.21
4,O=C(COC(=O)c1ccccn1)Nc1ccccc1OC(F)F,6.71
5,CCOC(=O)C1CCCN(c2nc3c(C)cccn3c(=O)c2/C=C(\C#N)C(=O)NCc2ccco2)C1 (stereo not shown),-49.7
6,COc1cc2c(cc1OC)C(C)NCC2.Cl (stereo not shown),14.1
7,O=C(Nc1cccc(N=Cc2cc(Br)cc(Br)c2O)c1)c1ccco1,3.77
8,C/C=C(\C)CN1CCC(n2nccc2NC(=O)CCOc2ccccc2)CC1,-31.5
9,COCCCNC(=O)CSC1=Nc2ccccc2C2=NC(c3ccccc3)C(=O)N12 (stereo not shown),-22.2
10,Cn1c(SCc2c(F)cccc2Cl)nc2c(c1=O)SCC2,6.6
11,O=C(O)c1cccc(-n2c(-c3cnccn3)n[nH]c2=S)c1,20.4
12,CCc1ccccc1N1CCN(S(=O)(=O)c2ccc(F)c(C)c2)CC1,4.43
13,Cc1n[nH]c(C)c1S(=O)(=O)N1CCCC(C(=O)NCC2COc3ccccc3O2)C1 (stereo not shown),0.365
14,CC1CCN(C(=O)CC(NC(=O)c2ccccc2Cl)c2ccccc2)CC1 (stereo not shown),-15.7
15,OCCC#Cc1ccc(CN2CCN(Cc3ccccc3)C(CCO)C2)cc1 (stereo not shown),-15
16,Cn1c(CCN2CCN(c3ccccn3)CC2)nc2cc(NC(=O)COc3ccc(Cl)cc3)ccc21,-22.7
17,Cc1cccc(N2CCN(C(=O)c3cc4c(=O)n(C)c5ccccc5c4n3C)CC2C)c1 (stereo not shown),-16
18,Cc1ccc(S(=O)(=O)N(C)/N=C/C=C/c2ccccc2)cc1,0.391
19,CCN1CCN(CC(O)COCC2COc3ccccc3O2)CC1.Cl (stereo not shown),-4.69
20,O=C(NCc1ccc(OC(F)(F)F)cc1)C1CC2Cn3c(nc4ccccc43)C2N1Cc1ccccc1 (stereo not shown),-62.1
21,O/N=C/C1=C(Cl)c2ccccc2CC1,-4.9
22,Clc1ccc(Nc2nc(NCCN3CCOCC3)nc(N3CCOCC3)n2)cc1,-56

row,SMILES,"hERG current change (%, negative = inhibition) at 10uM [%]"
1,CCN(CC)C(=O)N1CCc2ccccc21,0.177
2,Cc1cc(C)cc(NC(=O)CCCCCN2C(=O)[C@@H]3Cc4ccccc4CN3C2=O)c1,-51.9
3,CCCCNC(=O)c1cc2c(=O)n3cccc(C)c3nc2s1,7.96
4,Nc1nc(COC(=O)C2CC(=O)N(CCc3ccccc3)C2)nc(Nc2ccccc2)n1 (stereo not shown),-52.2
5,CCCn1c(N2CCN(C(=O)NCc3ccccc3)CC2)nc2ccccc21,-67.9
6,Cc1c(Nc2nc3ccccc3nc2NS(=O)(=O)c2cccc(Cl)c2)c(=O)n(-c2ccccc2)n1C,-2.18
7,Cc1oc2c(Cl)c(Cl)c(O)c(CN(C)C)c2c1C(=O)c1ccc(Cl)cc1,-1.39
8,COc1cccc(NC(=O)CSc2nc3ccccc3c(=O)n2CCCC(=O)NCCCN2CCOCC2)c1,-59.8
9,Cn1c(-c2ccc3c(c2)OCO3)cnc1NC(=O)CCC(=O)NCCc1ccccc1,-6.98
10,CCn1cc(CN2CCc3c([nH]c4ccccc34)C2c2cccc(OC)c2)c(C)n1 (stereo not shown),-57.3
11,N=C1c2ccccc2CN1c1ncccn1,-10.6
12,CC(C)(Oc1ccc(Cl)cc1)C(=O)OCC(=O)N1CCN(c2ccccc2)CC1,-7.02
13,O=C(OCC(=O)N1CCN(c2ccccc2)CC1)c1ccccc1[N+](=O)[O-],-28.8
14,COc1ccc(NC(=O)C2CCCN2C(=O)NC2CCCCC2)cc1 (stereo not shown),-2.82
15,Cc1ccc(-n2cc[nH]c2=S)cc1C,22.7
16,O=C(CNc1cccc([N+](=O)[O-])c1)N/N=C/c1ccc([N+](=O)[O-])o1,-36
17,C=CCOc1ccc(-c2nc3c(c(=O)[nH]c(=O)n3CCC)n2CCCC)cc1,-5.34
18,CCOC(=O)C(=O)N1CCN(c2cc3c(cc2[N+](=O)[O-])n(C)c(=O)n3C)CC1,-24.2
19,Cc1oc(CC(C)C)cc1C(=O)NCCCC(=O)O,13.6
20,O=C(NCC1CCCO1)c1ccc(S(=O)(=O)N2CCC(c3nc4ccc(Cl)cc4[nH]3)CC2)cc1 (stereo not shown),-18
21,COc1ccc(C2CC(c3ccc(F)cc3)n3nc(NC(=O)c4ccco4)nc3N2)cc1 (stereo not shown),-60.3
22,COc1ccc(OC)c(N/C(=N/c2nc(C)cc(C)n2)NC(C)=O)c1,14.5
